Screening data: PubChem BioAssay, National Center for Advancing Translational Sciences (NCATS)
In the library only some 3.8% were active in any assay of this set; here they are far more common.
TrxR1 inh = qHTS Assay for Inhibitors of Mammalian Selenoprotein Thioredoxin Reductase 1 (TrxR1): qHTS. Potency, µM (highest dose often 114 µM), actives largely listed as inhibitors. Thioredoxin reductase 1, cytoplasmic (Rattus norvegicus), O89049. hit rate 1% among 390,000. recombinant rTrxR1, NADPH fluorescence consumption, selenite substrate; also: nearly all actives have a fitted effect of over 65% in size
Target sequence (O89049 whole entry, looked up): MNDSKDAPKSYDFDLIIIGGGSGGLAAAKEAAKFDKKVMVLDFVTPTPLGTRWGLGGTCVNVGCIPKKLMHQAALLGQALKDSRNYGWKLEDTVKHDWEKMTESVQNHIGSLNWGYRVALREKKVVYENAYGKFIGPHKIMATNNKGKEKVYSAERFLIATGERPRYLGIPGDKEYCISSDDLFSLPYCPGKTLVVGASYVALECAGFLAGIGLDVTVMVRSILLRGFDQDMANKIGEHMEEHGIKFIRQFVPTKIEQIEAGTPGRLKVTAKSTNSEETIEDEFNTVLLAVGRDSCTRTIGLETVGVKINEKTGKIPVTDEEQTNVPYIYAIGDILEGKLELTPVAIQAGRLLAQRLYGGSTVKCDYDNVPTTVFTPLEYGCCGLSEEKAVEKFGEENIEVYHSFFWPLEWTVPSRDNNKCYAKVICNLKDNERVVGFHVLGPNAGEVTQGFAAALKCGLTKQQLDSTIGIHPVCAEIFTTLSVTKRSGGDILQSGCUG
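Rat TrxR1 (90 nM in the dispensed reagent) was pre-reduced with 400 uM NADPH for 5 min at room temperature, then incubated with compound for 15 min. After 400 uM selenite was added, NADPH fluorescence (Ex 340/Em 450 nm) was followed for 8 min.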
VDR inh = Inhibitors of the vitamin D receptor (VDR): qHTS. Vitamin D3 receptor (Homo sapiens), P11473. VDR-SRC2-3 peptide fluorescence polarization, 2 h. Potency, µM, hits mostly inhibitors. hit rate 0.93% among 400,000
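The screen uses fluorescence polarization to detect compounds that interfere with recruitment of the SRC2-3 coactivator peptide to VDR; plates are read after 2 h at room temperature.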
KAT2A inh = qHTS Assay for Inhibitors of GCN5L2; Histone acetyltransferase KAT2A (Homo sapiens), Q92830; GCN5L2 HAT assay, ThioGlo1 CoA-SH fluorescence; Potency, µM (doses to about 58.9 µM), usual class: inhibitors; hit rate 0.21% among 390,000
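Enzyme at 20nM final was mixed with library compounds for 15 min at room temperature. Peptide H3(1-25) at 75uM, acetyl-CoA at 70uM and ThioGlo1 at 50uM were then added. Plates were read immediately and after 20 min (Ex340nm/Em540nm).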
Sfp inh = qHTS Assay for Inhibitors of Bacillus subtilis Sfp phosphopantetheinyl transferase (PPTase); Potency, µM, usual class: inhibitors; 4'-phosphopantetheinyl transferase ffp (Bacillus subtilis), Q9F4F7; Biochemical Sfp PPTase activity, qHTS; AID 1490, 2009; hit rate 3.5% among 310,000;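 also: the enzyme is Sfp with the accession as filed and its product quenches rhodamine fluorescence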
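Compounds were incubated with enzyme (final 15 nM) for 15 min at room temperature before substrate addition started the reaction. Fluorescence at 525 nm excitation, 598 nm emission was recorded immediately and after 30 minutes.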
GLS inh = qHTS for Inhibitors of Glutaminase (GLS); GLS enzymatic activity, qHTS titration; Potency, µM (series often up to 45.5 µM), most hits filed as inhibitors; hit rate 0.21% among 410,000; AID 624170, 2012
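Human kidney-isoform GLS in 45 mM KH2PO4 pH 8.2, 0.02% Tween-20, with compound, started with 1mM L-Glutamine (added stock). Glutamate oxidase/HRP/Amplex red coupled fluorescence read at start and after 30 min at RT.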
TrxR1 substrate = qHTS Assay for Substrates of Mammalian Selenoprotein Thioredoxin Reductase 1 (TrxR1): qHTS; purified TrxR1 substrate turnover, NADPH consumption readout; hit rate 0.01% among 390,000; AID 588456, 2011; Potency, µM (series often up to 114 µM); Thioredoxin reductase 1, cytoplasmic (Rattus norvegicus), O89049; also: nearly all actives have a fitted effect of over 50% in size
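Rat TrxR1, dispensed at 90 nM, was prereduced with 400 uM NADPH (final) for 5 min at ~22 deg C, then incubated with compound 15 min before 400 uM selenite. A first-read NADPH fluorescence drop versus no-compound background flagged substrates.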
Each line names hits and unclear results; the compound was inactive in the other large screens. Calls follow the shape of the dose curve; as a rule, active = well fitted curve in the direction sought with a large enough effect; inconclusive = small, poorly fitted or top-dose-only effect, or another doubt; inactive = no such curve, though single readings can be large; an effect the other way counts as inactive or inconclusive.

C[C@H]1NCc2cc(-c3ccc4c(=O)c(C(=O)O)cn(C5CC5)c4c3OC(F)F)ccc21	GLS inh 13µM (no result: TrxR1 inh, VDR inh, KAT2A inh, Sfp inh, TrxR1 substrate)
COc1cccc(C2=CC(c3ccccc3)n3nnnc3N2)c1 (stereo not drawn)	Sfp inh 45µM
COc1ccc(C(=O)NC(=S)Nc2ccc3c(c2)Cc2ccccc2-3)cc1	Sfp inh 45µM
c1ccc(-c2ccccc2OCCOCCN2CCNCC2)cc1	Sfp inh 20µM
Cc1ccc(NC(=O)CN2C(=O)S/C(=C\c3cc(C)n(-c4ccc(C(=O)O)cc4)c3C)C2=O)cc1	none
CN(C)NC(=S)NC1(C)CCS(=O)(=O)C1 (stereo not drawn)	Sfp inh 89µM
NS(=O)(=O)c1ccc(CCNc2nccn(-c3cccc(C(F)(F)F)c3)c2=O)cc1	none (no result: Sfp inh)
CC(=O)N(C)Cc1ccc(C(=O)CCl)cc1	Sfp inh 79.4µM
COc1cccc(N=c2oc3c(C)ncc(CO)c3cc2C(=O)Nc2ccccc2OC)c1	none (no result: TrxR1 inh, VDR inh, GLS inh, TrxR1 substrate)
O=C1CSC(=S)N1N=Cc1ccccc1O	VDR inh inconclusive (no result: KAT2A inh, Sfp inh)
O=C(NCCN1CCN(c2ccccc2)CC1)C1CCCN(S(=O)(=O)c2cnc[nH]2)C1 (stereo not drawn)	none
COC(=O)c1cc(NC(=O)CC2SC(=Nc3ccccc3)N(CCc3c[nH]c4ccccc34)C2=O)cc(C(=O)OC)c1 (stereo not drawn)	GLS inh 25.1µM
COc1ccc2nc(SCC(=O)NCc3ccccc3)[nH]c2c1	none
O=C(CN1C(=O)C(=O)N(Cc2ccccc2)C1=O)Nc1ccc(OC(F)F)cc1	none (no result: Sfp inh)
COc1ccc(OCCSc2nnc(CC(=O)Nc3cccc(Cl)c3Cl)n2C)cc1	none
Nc1nc(-c2ccccc2)c(N=Nc2ccc(Cl)cc2)s1	Sfp inh 25µM
COc1ccccc1[N+](=O)[O-]	none (no result: Sfp inh)
CCNc1nc(NCC)nc(N/N=C/c2ccc([N+](=O)[O-])o2)n1	TrxR1 inh 45µM
COC(=O)CCNc1n[nH]c(=O)[nH]c1=O	none
O=c1c2c3c(sc2nc2n1CCCCC2)CCCC3	Sfp inh 32µM
COc1ccc2c(c1)O[C@H](c1ccc3c(c1)OCO3)[C@@H](OC(=O)NCc1ccco1)C2=O	VDR inh inconclusive, Sfp inh 89µM (no result: TrxR1 inh, KAT2A inh, GLS inh, TrxR1 substrate)
COc1ccc2cc1Oc1ccc(cc1)CC1c3cc(c(OC)cc3CCN1C)Oc1c(OC)c(OC)c(OC)c3c1C(C2)N(C)CC3 (stereo not drawn)	VDR inh 44.7µM (no result: TrxR1 inh, GLS inh, TrxR1 substrate)
Cc1noc(C)c1CSCC(=O)Nc1ccccc1N1CCCCC1	none (no result: TrxR1 inh, VDR inh, Sfp inh, GLS inh, TrxR1 substrate)
CC(=O)c1cccc(NC(=O)c2cccc3c(-c4cccc(C(N)=O)c4)coc23)c1	none (no result: TrxR1 inh, VDR inh, KAT2A inh, Sfp inh, TrxR1 substrate)
O=C(/C=C/c1cccc([N+](=O)[O-])c1)OCC(=O)c1ccccc1	none
CCCN1C(=O)/C(=C/c2ccc(C)o2)NC1=S	Sfp inh 20µM (no result: TrxR1 inh, VDR inh, GLS inh, TrxR1 substrate)
Cc1ccc(C(=O)NC(C#N)=C(Cl)Cl)cc1	TrxR1 inh 3.2µM
COC(=O)c1ccccc1NC(=O)Cn1c(=O)oc2ccc(Cl)cc21	none
N#CC1=C2C=CC=CN2CC1=O	Sfp inh inconclusive
CCCCC1=CC2=C(c3ccco3)C(=O)C(C)(OC(=O)c3ccc(OC)cc3)C(=O)C2=CN1Cc1ccc2c(c1)OCO2 (stereo not drawn)	VDR inh inconclusive, Sfp inh inconclusive
CN(C)c1ccc(/C=C2/C(=O)N(c3ccc([N+](=O)[O-])cc3)N=C2N2CCOCC2)cc1	none (no result: TrxR1 inh, VDR inh, GLS inh, TrxR1 substrate)
Cc1ccc2c(C)cc[n+](CCCS(=O)(=O)[O-])c2c1	none
S=c1nc(C2CCCCC2)n(-c2ccccc2)[nH]1	GLS inh inconclusive
CCN(C(=O)COC(=O)/C=C/c1ccc(C)o1)c1c(N)n(Cc2ccccc2)c(=O)[nH]c1=O	TrxR1 inh 40µM (no result: Sfp inh)
COc1ccc(C(=O)Nc2nc3ccccc3s2)cc1	KAT2A inh inconclusive
